According to the supplement of paper PMC6555819:

Assays:
Test in all cases: PBM binding z-score (relative to random genomic background probes); higher = stronger binding; sequences stand for … in GC…GCGATTGACAGCGTAGAATGAAGG
[1] = system: FXR:RXRa (NR concentration 270 nM, RXRa partner concentration 90 nM)
Procedure, shortened: (§1)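 Ligand-free nuclear receptor dimers were applied to custom Agilent 4×180K protein-binding microarrays whose double-stranded probes carried direct-repeat seeds, single-nucleotide variants, half-site ablations and random human genomic background sequences in 34-nt variable regions. Incubation lasted 1 h. Binding z-scores were computed against the random background probes from regression-normalized fluorescence.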

[2] = system: LXRa:RXRa (NR concentration 270 nM, RXRa partner concentration 90 nM)
Procedure, shortened: as §1

[3] = system: LXRa homodimer (NR concentration 270 nM)
Procedure, shortened: as §1

[4] = system: LXRb:RXRa (NR concentration 270 nM, RXRa partner concentration 90 nM)
Procedure, shortened: as §1

[5] = system: LXRb homodimer (NR concentration 270 nM)
Procedure, shortened: as §1

[6] = system: PPARa:RXRa (NR concentration 270 nM, RXRa partner concentration 90 nM)
Procedure, shortened: as §1

[7] = system: PPARg:RXRa (NR concentration 180 nM, RXRa partner concentration 90 nM)
Procedure, shortened: as §1

[8] = system: PPARg:RXRa 270nM:90nM, anti-RXR (NR concentration 270 nM, RXRa partner concentration 90 nM)
Procedure, shortened: as §1

[9] = system: PPARg:RXRa 30nM:10nM, anti-RXR (NR concentration 30 nM, RXRa partner concentration 10 nM)
Procedure, shortened: as §1

[10] = system: PPARg:RXRa 90nM:30nM, anti-RXR (NR concentration 90 nM, RXRa partner concentration 30 nM)
Procedure, shortened: as §1

[11] = system: PPARg:RXRa DBDmut IVT, anti-RXR (DBD mutation: RXRa K156A/R161A, NR concentration 270 nM, RXRa partner concentration 90 nM)
Procedure, shortened: as §1

[12] = system: PPARg:RXRa IVT, anti-PPARg (NR concentration 270 nM, RXRa partner concentration 90 nM)
Procedure, shortened: as §1

[13] = system: PPARg DBDmut:RXRa IVT, anti-PPARg (DBD mutation: PPARg1 K132A/R137A, NR concentration 270 nM, RXRa partner concentration 90 nM)
Procedure, shortened: as §1

[14] = system: PPARg DBDmut IVT, anti-PPARg (DBD mutation: PPARg1 K132A/R137A, NR concentration 270 nM)
Procedure, shortened: as §1

[15] = system: PPARg homodimer (NR concentration 180 nM)
Procedure, shortened: as §1

[16] = system: PXR:RXRa (NR concentration 270 nM, RXRa partner concentration 90 nM)
Procedure, shortened: as §1

[17] = system: PXR homodimer (NR concentration 270 nM)
Procedure, shortened: as §1

[18] = system: RARa:RXR (NR concentration 270 nM, RXRa partner concentration 90 nM)
Procedure, shortened: as §1

[19] = system: RARa homodimer (NR concentration 270 nM)
Procedure, shortened: as §1

[20] = system: RARb:RXRa (NR concentration 270 nM, RXRa partner concentration 90 nM)
Procedure, shortened: as §1

Sequence | PBM binding z-score [1] | PBM binding z-score [2] | PBM binding z-score [3] | PBM binding z-score [4] | PBM binding z-score [5] | PBM binding z-score [6] | PBM binding z-score [7] | PBM binding z-score [8] | PBM binding z-score [9] | PBM binding z-score [10] | PBM binding z-score [11] | PBM binding z-score [12] | PBM binding z-score [13] | PBM binding z-score [14] | PBM binding z-score [15] | PBM binding z-score [16] | PBM binding z-score [17] | PBM binding z-score [18] | PBM binding z-score [19] | PBM binding z-score [20]
TCTTGTAGCTCAACAGGAGGTTAAGAAAGATCGA | -0.163 | 0.472 | -0.218 | 0.222 | -0.709 | 0.659 | -0.365 | 0.868 | 2.01 | 1.4 | 0.679 | -0.415 | 0.889 | 0.0315 | -0.822 | 0.474 | -0.26 | 0.724 | -0.715 | -0.0252
CTCGAAAGGTCGTGCTCAGGGGAGTATACCAAAC | 4.81 | 3.33 | 0.243 | 3.32 | 0.229 | 4.69 | 2.3 | 3.33 | 0.905 | 2.16 | 0.876 | 1.67 | 0.228 | 0.455 | 1.54 | 2.79 | 0.224 | 3.43 | -0.0621 | 3.88
GCGACTGGGGCATCAGCAGGTTGCCATAACTTAA | -0.664 | -0.697 | -0.615 | -0.443 | -1.37 | 0.348 | 0.434 | 0.229 | -0.762 | -0.301 | 3.45 | 2.85 | 0.246 | -0.846 | -0.258 | -0.58 | -0.422 | -0.453 | -0.648 | 0.207
CGAACTAGGTCAGAACAGGACACTGAAGGATGAT | 1.48 | 1.37 | 0.372 | 0.71 | -0.177 | 3.15 | 5.08 | 4.56 | 1.8 | 3.43 | 7.14 | 7.36 | 1.14 | 1.38 | 0.688 | 0.996 | -0.0376 | 1.24 | 0.452 | 2.9
TATACACGGTCAAAGGCCAGAGTACGAATGTCGA | 1.3 | 3.22 | 2.75 | 0.929 | 1.43 | 2.04 | 3.99 | 4.34 | 2.65 | 4.3 | 0.134 | 2.39 | 1.55 | 1.14 | 1.12 | 0.507 | 0.583 | 1.13 | 0.418 | 2.85
CCGACTGGGGCAGAAAGATTACCATACCATCCGG | -0.557 | -0.807 | -0.423 | -0.639 | -1 | -0.291 | 0.958 | -0.112 | -0.469 | -0.456 | 1.53 | 0.903 | -0.59 | -1.13 | -0.627 | -0.737 | -0.227 | -0.36 | -0.0256 | 0.0416
TCATATAGGTAAAAGGCGAAAGTCGGTGTGGTAA | 0.336 | 0.537 | 0.094 | 0.746 | -0.359 | 2.66 | 4.65 | 6.15 | 6.72 | 7.04 | 3.92 | 3.21 | 0.28 | 0.103 | 0.768 | 0.309 | 0.159 | 0.628 | 0.926 | 0.164
GGAACGAGCGCATTCGAGTTGATAGCATGGCGAT | -1.63 | -0.936 | -0.9 | -1.41 | -1.24 | -1.94 | 0.379 | -1.09 | -0.954 | -1.27 | -0.641 | -0.81 | -0.918 | -0.781 | -1.13 | -0.904 | -0.628 | -1.29 | -0.875 | -1.26
GCGACTGGGGCAAAGCAGTTTACCATAAGGTTGG | -0.303 | -0.296 | -0.507 | -0.071 | -1.21 | 0.822 | 1.17 | 1.31 | -0.433 | 0.756 | 4.75 | 3.5 | 0.0777 | -0.489 | 0.131 | 0.655 | -0.386 | -0.18 | -0.418 | 0.776
CCTTACGGGTCACGAGGTGATAGCACGACGAGCG | 6.73 | 4.27 | -0.242 | 3.42 | -0.279 | 5.82 | 7.42 | 6.5 | 3.14 | 5.75 | 3.97 | 5.24 | 1.17 | 1.06 | 3.17 | 3.69 | -0.0631 | 5.02 | 0.649 | 4.27
TAGCCTAGGTCATGGGCAAGTATACCACGCGAAC | 4.43 | 3.35 | 0.241 | 2.46 | -0.306 | 4.37 | 3.93 | 3.3 | 0.879 | 2.22 | 1.64 | 3.48 | -0.144 | 0.186 | 1.13 | 1.51 | -0.303 | 2.48 | -0.000605 | 4.09
ATATGTAGGTTACATCCGGGTCATTGAGGCTATG | 2.34 | 4.14 | 1.44 | 2.74 | 1.01 | 4.44 | 5.78 | 5.04 | 2.75 | 4.39 | 7.27 | 7.27 | 2.02 | 2.36 | 1.82 | 3.65 | 4.12 | 3.65 | 0.615 | 2.38
TCTTGTAGATCAACAGGAGGTTAAGAATGATCGA | 0.541 | 0.729 | 0.072 | 0.703 | -0.4 | 1.41 | 0.296 | 1.52 | 2.59 | 2.06 | 1.72 | 0.852 | 0.795 | 0.577 | 0.581 | 0.825 | 0.00794 | 0.975 | 0.614 | 0.678
AGTCAAAGTTCATCTAGGTAACGGAAGATATGCT | 6.87 | 6.02 | 4.37 | 3.7 | 1.73 | 4.86 | 6.85 | 6.48 | 3.55 | 5.62 | 0.826 | 4.12 | 1.91 | 0.45 | 3.26 | 5.42 | 7.16 | 3.87 | 2.15 | 4.94
AGAATGAGGTTAAGATCAGGGATACAGAATACAT | 2.25 | 1.75 | 0.0573 | 1.78 | 0.0208 | 3.7 | 2.77 | 2.46 | 0.866 | 1.71 | 3.07 | 2.89 | 0.847 | 0.843 | 0.828 | 1.23 | 0.547 | 2.08 | 0.49 | 1.92
CCTTACGGGTTACGAGGTTATAGCACGACGAGCG | 1.8 | 2.11 | 0.0451 | 1.8 | -0.317 | 3.36 | 2.89 | 3.03 | 0.671 | 1.8 | 1.39 | 2.73 | -0.246 | 1.02 | 1.32 | 1.95 | 0.0657 | 2.76 | 0.573 | 1.58
CCTAGTTGGTCAGGAGGTGACACACCGGATATGA | 0.076 | 0.0334 | 0.0506 | 0.214 | -0.0582 | 1.17 | 1.04 | 1.33 | 0.0174 | 0.666 | 0.676 | 2.36 | 0.321 | -0.109 | 1.41 | 0.171 | 0.895 | 0.496 | 0.818 | 1.25
AGAATGAGGTTAAGATCAGGGAGACAGAATACAT | 2.07 | 1.66 | 0.293 | 1.69 | -0.0325 | 3.31 | 2.15 | 2.29 | 0.947 | 1.62 | 3.04 | 2.59 | 1.8 | 0.747 | 0.955 | 1.26 | 0.933 | 1.95 | 0.709 | 1.91
